# From PubChem BioAssay
# Pf Dd2 growth – qHTS Primary assay for Inhibitors of Plasmodium falciparum Dd2 growth in vitro. P. falciparum Dd2 growth, SYBR Green, 72 h. Potency, µM (top dose mostly 28.9 µM), inactives show at the top dose activity, negative = inhibition, hits mostly inhibitors. 4.3% of 120,000 active. AID 1347417, 2020; active = well fitted inhibition curve with a large enough effect;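 also: plate controls were DMSO vehicle for no effect and reference drug for full effect; nearly all actives have a fitted effect of over 65% in size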
#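 Infected erythrocytes (Dd2, 0.3% parasitemia, 2.5% hematocrit final) are added to compound in RPMI-1640/Albumax II medium, grown 72 h at 37C in low oxygen, then lysed with saponin/Triton-X containing SYBR Green and read by fluorescence.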
# * hit, by the source's call; i = inactive; [ ] = dose if it differs, or a comment. Shown is part of a subset that was picked to be rich in hits. Potency is read from the fitted curve at half-maximal effect.
SMILES,Pf Dd2 growth
CN1CCN(C(=O)N2Cc3ccccc3OC3(CCN([S+](C)(=O)[O-])CC3)C2)CC1,52.4%[44.1 µM]
Cn1ccnc1C(=O)N1CCC(C2CCN(S(C)(=O)=O)CC2)C1 (stereo not drawn),26.7%
CCOC(=O)c1ccc(OCC2c3cc(OC)c(OC)cc3CCN2C(=O)Cc2ccc(OC)c(OC)c2)cc1 (stereo not drawn),8.91µM*
CCC1CCCCN1S(=O)(=O)c1ccc(C(=O)Nc2sc3c(c2C(=O)NC)CCC3)cc1 (stereo not drawn),12.6µM*
CNC(=O)N1CCC(C2CCN(C(=O)c3ccc(OC)c(F)c3)C2)CC1 (stereo not drawn),-4.3%
CCOC(=O)N1CCc2c(sc3c2c(=O)n(-c2ccc(Cl)cc2)c(=O)n3CC(=O)Nc2ccccc2)C1,8.91µM*
CC(C)NC(=O)NCc1nnc2n1C(C(=O)NCc1ccc(F)cc1)CC2 (stereo not drawn),26.1%
CCOC(=O)c1[nH]c2c(c1Cc1ccccc1)C(=O)CC(c1ccc(Cl)cc1)C2 (stereo not drawn),10µM*
CSc1cccc(NC(=O)Cn2ccn3nc4c(c3c2=O)CCCCC4)c1,5.5%
CC1=C[C@@H](CN)[C@H](C(C)C)C[C@H]1Cc1nc2ccccc2[nH]1,i
O=C1CC(c2ccccc2)N(C(=O)CNS(=O)(=O)c2cccnc2)CCCCCN1 (stereo not drawn),6.0%
CC1=C[C@@H](CO)[C@H](C(C)C)C[C@H]1Cc1nnc(-c2ccncc2)o1,i
CCN(C(=O)c1cc2c(Cl)nc3ccc(C)cc3c2s1)c1cc(OC)ccc1OC,8.91µM*
O=C(CCc1ccccc1)N1CCC(c2noc(-c3cnccn3)n2)C1 (stereo not drawn),12.4%[5.79 µM]
Cc1c(C(=O)N(C)Cc2cc(-c3ccccc3)no2)oc2c(F)cccc12,-8.1%
O=C(CC1CCCN(c2cn[nH]c(=O)c2)C1)NCc1ccc(F)cc1F (stereo not drawn),i
O=C1NC(=NC2CCCC2)C2(CCN(Cc3ccccc3)C2)N1c1cccnc1 (stereo not drawn),-3.1%
CCOC(=O)C1(Cc2ccccc2F)CCCN(C(=O)C2=C(C)OCCO2)C1 (stereo not drawn),-9.7%
c1ccc(-c2noc(-c3cncnc3N3CCN(c4ccccc4)CC3)n2)cc1,-11.3%
O=C(c1ccc(C(F)(F)F)cc1)N1CCN(c2nc3ncccc3o2)CC1,0.5%
COc1cccc(CCC(=O)N2CCC(C3CCN(S(C)(=O)=O)CC3)C2)c1 (stereo not drawn),-4.5%
COc1ccc(NC(=O)O[C@@H]2CC[C@]3(C)C(CC[C@@H](O)[C@H]3CC(=O)NCc3ccc4c(c3)OCO4)[C@]2(C)CO)cc1 (stereo partly drawn),-21.6%
Cn1nc(NC(=O)Cc2c[nH]c(=O)[nH]c2=O)c2c(N3CCOCC3)cccc21,22.0%
Cc1nn(CCC#N)c(C)c1[C@@H]1C=C[C@@H](NC(=O)CCCC(=O)O)C1,-13.8%[44.1 µM]
CN(Cc1ccccc1)Cc1cc(C[C@@H]2CC[C@H](O)[C@@H](CNCc3ccccc3)O2)no1,1.78µM*
SMILES,Pf Dd2 growth
CN1CCOc2c(C(=O)NCCc3cnc[nH]3)cc(-c3ccccc3F)cc21,i
Cc1cccc(C(=O)N2CCCCCNC(=O)[C@@H]3CCCC[C@@H]32)c1,2.7%
CC1=C[C@@H](CNCc2ccccn2)[C@H](C(C)C)C[C@H]1Cc1nnc(-c2ccccc2)o1,3.55µM*
C[C@@H](NC(=O)C1CCCCC1)c1c(-c2ccc(F)cc2)noc1C(=O)O,2.6%[44.1 µM]
COc1ccc(N(C)C(=O)c2cc3c(s2)-c2ccccc2OC3)cc1,-4.4%
COc1cc(C2c3c(oc4cc(C)c(C)cc4c3=O)C(=O)N2CCCN2CCOCC2)ccc1O (stereo not drawn),11.6%
Cn1cncc1-c1nnc([C@H]2CCN(Cc3cccc(C#N)c3)C2)o1,-8.7%[44.1 µM]
COc1ccc(/C=C/C(=O)Nc2nc3n(n2)C(c2ccccc2)C=C(c2ccc(Cl)cc2)N3)cc1 (stereo not drawn),5.01µM*
COCc1ncc(C)n1C1CCCNC1 (stereo not drawn),-9.9%
CN(C)C[C@@H]1CN(c2ncccn2)C[C@H]1NC(=O)c1cccc(Cl)c1,-14.1%
C=CCOC(=O)Nc1nc2c(s1)C[C@@H]1[C@](C)(CO)[C@H](O)CC[C@@]1(C)[C@@H]2CC(=O)NC(C)C,-9.3%
NC[C@H]1O[C@@H]2C[C@@H](CC(=O)N3CCC(F)(F)C3)O[C@@H]2[C@@H]1O,16.5%[44.1 µM]
Cc1cc(C)cc(NC(=O)CN2C(=O)c3ccccc3Sc3ccc(C(=O)N4CCOCC4)cc32)c1,1.6%
CCOC(=O)c1cnc2cc(Cl)c(OC)cc2c1Nc1ccc(Br)cc1C,8.1%
O=C(NCc1ccc(C(F)(F)F)cc1)C1CCCN(c2nc3ncccc3o2)C1 (stereo not drawn),i
CCc1ccc(CN2CCC3(CC2)Cc2ccccc2CNC3=O)s1,-29.0%
COc1ccccc1NS(=O)(=O)c1cc2c(cc1Cl)NC(=O)CO2,8.91µM*
COCCOc1ccc(C(=O)N[C@@H]2CN(C(=O)Nc3cccc(C(F)(F)F)c3)CCC[C@H]2O)cc1,i
COc1cc2c(cc1OC)C(CNC(=O)c1cccs1)N(C(=O)Nc1ccccc1)CC2 (stereo not drawn),8.91µM*
CNCCN1C(=O)CC[C@H]2CN(C(=O)CCc3ccsc3)CC[C@H]21,-23.5%
c1cncc(-c2ccnc(NCCc3csc(-c4ccncc4)n3)n2)c1,-6.7%
COCC(=O)N[C@@H]1CN(S(C)(=O)=O)C[C@H]1CN(C)C,12.0%
CCOc1ccc(-c2cc(OC(=O)c3ccc(OC)cc3)c3c(C)oc(C)c3c(=O)c2)cc1,10µM*
COC(=O)c1c(NC(=O)COc2cc(C)ccc2C(C)C)sc2c1CCC(C)C2 (stereo not drawn),24.2%
Cc1cc(F)cc(CN2CCc3nc(C(=O)Nc4ccccc4)oc3CC2)c1,-25.3%[44.1 µM]
SMILES,Pf Dd2 growth
O=C(Cn1cc(S(=O)(=O)c2ccc(F)cc2)c(=O)c2cc3c(cc21)OCO3)Nc1ccccc1,19.3%
CC(C)n1c(CNC(=O)C[C@H]2NC(=O)c3ccccc3NC2=O)nc2ccccc21,-7.9%
CC(=O)N1CCc2c(sc3c2c(=O)n(Cc2ccccc2)c(=O)n3Cc2cc(C)ccc2C)C1,-15.9%
COc1ccc(C(=O)N2CCC(n3cc(-c4nc(C)no4)nn3)CC2)cc1F,i
Cc1ccc(-c2nc(C(=O)NCc3ccc(F)cc3F)no2)cc1,59.5%
CN1c2cc(C(=O)Nc3cccc(F)c3)ccc2C(=O)N2CCCCCC21 (stereo not drawn),12.1%
O=C1COc2ccc(-c3cccnc3)nc2CN1Cc1ccc(C(F)(F)F)cc1,-25.0%[44.1 µM]
COC(=O)[C@@H](Cc1cccnc1)NC(=O)[C@H]1CN(S(=O)(=O)c2ccccc2)CCN1S(C)(=O)=O,-8.3%
CCN(CC)C(=O)c1c(-c2ccc(OC)cc2)noc1[C@H](C)O,-8.7%[44.1 µM]
C[C@H](O)c1onc(-c2ccccc2)c1C(=O)N1CCCCCC1,-16.4%[44.1 µM]
Cc1cnc(CCNC(=O)Nc2ccc3c(c2)OCCO3)n1Cc1ccc(F)cc1,-5.8%
Cc1ccc(NC(=O)Cn2cccc2-c2nc(-c3ccccc3)no2)cc1,89.7%
CCOC(=O)N1CCc2c(sc(NCc3cccc(F)c3)c2C(=O)Nc2ccc(OC)cc2)C1,7.94µM*
CCN1c2cc(C(=O)Nc3cccc(C)c3)ccc2C(=O)N2CCCCC21 (stereo not drawn),i
CC(C)NC(=O)c1nc(-c2ccc(Cl)cc2Cl)c2cnccn12,3.55µM*
Cc1cc(=O)n(CC(=O)Nc2ccc(F)c(Cl)c2)c(N(C)Cc2ccccc2)n1,i
